Experimental data taken from PubChem BioAssay (Tox21).
Records with an inconclusive call do not appear. Active and inactive are the calls of the source. Unless noted, calls come from the whole dose curve; as a rule, active = well fitted curve in the direction sought with a large enough effect in the repeat runs; inconclusive = weak or mixed curves; inactive = no such curve, though single readings can be large; an effect the other way counts as inactive or inconclusive. Non-standard residues stand in square brackets, D forms with d. Residues, ends and D or L forms follow the SMILES beside them. *: point of attachment. Sta = CC(C)C[C@H](N)[C@@H](O)CC(=O)O; Isovaleryl = CC(C)CC(=O)*

Tests used:
[1] = qHTS assay for small molecule agonists of the p53 signaling pathway (AID 651631; calls by dose curve; note: nearly all actives have a fitted effect of over 15% in size)
How it was run: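 Agonist mode screen using a stably integrated beta-lactamase gene under p53 response elements in HCT-116 cells. Compound exposure lasts 16 h at 37 °C; fluorescence intensity is measured following 2 h FRET substrate loading.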

[2] = qHTS assay for small molecules that induce genotoxicity in human embryonic kidney cells expressing luciferase-tagged ATAD5 (AID 651632); note: nearly all actives have a fitted effect of over 15% in size
How it was run: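 Concentration-response screen for ATAD5 upregulation in HEK293T luciferase reporter cells; 16 hr treatment at 37C, then luminescence after 30 min with Amplite at room temperature.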

[3] = qHTS assay for small molecule agonists of the p53 signaling pathway - cell viability (AID 651633; calls by dose curve;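 note: p53RE-bla HCT reporter cells with a stable beta-lactamase p53 reporter; series mostly up to about 83 µM; nearly all actives have a fitted effect of over 30% in size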)
How it was run: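 p53RE-bla cells were treated with compound for 16 hours at 37 C. Cytotoxicity was then measured as CellTiter-Glo luminescence after 30 min at room temperature.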

[4] = qHTS assay for small molecules that induce genotoxicity in human embryonic kidney cells expressing luciferase-tagged ATAD5 - cell viability (AID 651634; calls by dose curve; note: nearly all actives have a fitted effect of over 25% in size)
How it was run: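 15.5 hr compound or vehicle exposure of HEK293T cells expressing luciferase-tagged ATAD5 at 37C; live-cell protease activity is read by fluorescence after 30 min of CellTiter-Fluor.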

[5] = qHTS assay for small molecule disruptors of the mitochondrial membrane potential - cell viability (AID 720634; calls by dose curve;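 note: human HepG2 liver cancer cells; series mostly up to about 83 µM; nearly all actives have a fitted effect of over 20% in size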)
How it was run: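 In this qHTS format, HepG2 cells plated overnight were pinned with compound, incubated 1 hr, and assayed for ATP luminescence with CellTiter-Glo after m-MPI dye addition.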

[6] = qHTS assay for small molecule disruptors of the mitochondrial membrane potential (AID 720635)
How it was run: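 HepG2 cells exposed to compound 1 hr at 37C, then Mito-MPS dye 30 min. Ratio read of aggregate (540/590 nm) versus monomer (490/535 nm) fluorescence.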

[7] = qHTS assay to test for compound auto fluorescence at 590 nm (red) in HepG2 cells (AID 720674)
How it was run: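 HepG2 cells, 2,000 per well in MEM with 10% FBS, attached overnight at 37 C, then got 23 nL compound or DMSO. After 1 hr at 37 C, 5% CO2, red fluorescence was read at 540/590 nm against Rose Bengal sodium as reference.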

[8] = qHTS assay to test for compound auto fluorescence at 535 nm (green) in HepG2 cells (AID 720675)
[9] = qHTS assay to test for compound auto fluorescence at 460 nm (blue) in HEK293 cells (AID 720678)
How it was run: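 After cell attachment (4-5 hr, 37C), compounds were pinned onto HEK293 monolayers in 10% dialyzed FBS medium. The blue channel (405/460 nm) was read following overnight culture. Equivalency was calculated against triamterene.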

[10] = qHTS assay to test for compound auto fluorescence at 590 nm (red) in HEK293 cells (AID 720679)
How it was run: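 Plates of HEK293 cells (10% dialyzed FBS) are treated with 23 nL compound or DMSO vehicle after a 4-5 hr attachment period, incubated overnight at 37C, and read for red fluorescence at 540/590nm.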

[11] = qHTS assay to test for compound auto fluorescence at 535 nm (green) in HEK293 cells (AID 720680)
[12] = qHTS assay to test for compound auto fluorescence at 535 nm (green) in HEK293 cell free culture (AID 720682)
How it was run: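 No cells present: wells hold DMEM supplemented with 10% FBS, into which compound or vehicle is pinned. Green emission is then recorded (485 nm excitation, 535 nm emission) and scaled to fluorescein.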

[13] = qHTS assay to test for compound auto fluorescence at 590 nm (red) in HEK293 cell free culture (AID 720683)
How it was run: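 Cell-free wells of DMEM with 10% FBS received compound, and intrinsic fluorescence was read at excitation/emission 540/590 nm. Values expressed as equivalence to Rose Bengal sodium.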

[14] = qHTS assay to test for compound auto fluorescence at 590 nm (red) in HepG2 cell free culture (AID 720684)
How it was run: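 Auto fluorescence equivalency versus Rose Bengal sodium, red channel Ex/Em 540/590 nm; compounds in cell-free MEM/10% FBS; DMSO vehicle control.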

[15] = qHTS assay to test for compound auto fluorescence at 460 nm (blue) in HepG2 cell free culture (AID 720685)
How it was run: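 Cell-free plates of MEM plus 10% FBS received 23 nL compound or DMSO vehicle; blue-channel (405/460 nm) intensity scored against triamterene as reference fluorophore.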

[16] = qHTS assay to test for compound auto fluorescence at 460 nm (blue) in HepG2 cells (AID 720687)
How it was run: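 HepG2 cells in MEM with 10% FBS, attached overnight at 37 C, were exposed to compound or DMSO for 1 hr at 37 C, 5% CO2. Blue fluorescence was read at 405/460 nm, with triamterene as reference fluorophore.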

[17] = qHTS assay to test for compound auto fluorescence at 460 nm (blue) in HEK293 cell free culture (AID 720681)
How it was run: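 Compounds were added to cell-free DMEM with 10% FBS and fluorescence read directly. The blue channel used 405 nm excitation and 460 nm emission, with triamterene as the reference fluorophore.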

[18] = qHTS assay to test for compound auto fluorescence at 535 nm (green) in HepG2 cell free culture (AID 720686)
[19] = target: Glucocorticoid receptor (Homo sapiens) (UniProt P04150); assay: qHTS assay to identify small molecule antagonists of the glucocorticoid receptor (GR) signaling pathway (AID 720692; active = well fitted inhibition curve with a large enough effect in the signal ratio in the repeat runs, not every such curve was filed as active; the % refers to the signal ratio)
How it was run: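 Tox21 10K library screened in concentration-response for blockade of dexamethasone (5 nM final)-induced GRE-bla reporter activity in HeLa cells; 18 h treatment, fluorescence read.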

[20] = target: Glucocorticoid receptor (Homo sapiens) (UniProt P04150); assay: qHTS assay to identify small molecule agonists of the glucocorticoid receptor (GR) signaling pathway (AID 720691; active = well fitted activation curve with a large enough effect in the signal ratio in the repeat runs, not every such curve was filed as active; the % refers to the signal ratio)
How it was run: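 Measures GR pathway activation through a GRE-beta-lactamase reporter stably integrated in HeLa cells, with 18 h compound treatment at 37 C and fluorescence detection using a FRET substrate.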

Measured: Potency

Glucocorticoid receptor (Homo sapiens), sequence (P04150 whole entry, looked up): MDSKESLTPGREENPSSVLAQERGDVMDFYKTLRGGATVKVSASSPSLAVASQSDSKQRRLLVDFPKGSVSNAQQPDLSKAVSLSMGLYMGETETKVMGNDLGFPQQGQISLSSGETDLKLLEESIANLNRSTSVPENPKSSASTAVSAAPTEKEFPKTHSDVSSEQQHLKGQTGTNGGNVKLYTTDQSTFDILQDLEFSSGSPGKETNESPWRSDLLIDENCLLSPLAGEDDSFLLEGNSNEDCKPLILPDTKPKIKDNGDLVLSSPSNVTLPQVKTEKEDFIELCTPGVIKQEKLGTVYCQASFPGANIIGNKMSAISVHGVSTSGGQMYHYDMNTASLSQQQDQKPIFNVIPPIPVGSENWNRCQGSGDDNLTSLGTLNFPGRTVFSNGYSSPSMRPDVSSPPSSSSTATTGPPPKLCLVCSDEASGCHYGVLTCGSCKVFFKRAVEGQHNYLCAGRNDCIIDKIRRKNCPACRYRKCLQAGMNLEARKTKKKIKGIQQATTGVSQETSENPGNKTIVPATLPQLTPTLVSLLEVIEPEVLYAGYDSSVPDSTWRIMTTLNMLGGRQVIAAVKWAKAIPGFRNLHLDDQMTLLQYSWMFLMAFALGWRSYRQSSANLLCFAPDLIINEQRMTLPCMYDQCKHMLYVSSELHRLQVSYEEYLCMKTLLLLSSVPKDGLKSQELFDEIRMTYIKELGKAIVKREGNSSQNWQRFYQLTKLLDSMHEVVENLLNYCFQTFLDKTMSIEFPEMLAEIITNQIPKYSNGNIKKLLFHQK

CCCCCCCC(=O)N(C)C
inactive: [1] | [2] | [3] | [4] | [5] | [6] | [7] | [8] | [9] | [10] | [11] | [12] | [13] | [14] | [15] | [16]

CSC(=O)c1cccc2nnsc12
inactive: [1] | [2] | [3] | [4] | [5] | [6] | [7] | [9] | [10] | [11] | [17] | [12] | [13] | [14] | [15] | [18] | [16] | [19]

O=P(O)(O)C(O)(Cc1cccnc1)P(=O)(O)O
inactive: [1] | [2] | [3] | [4] | [5] | [6] | [7] | [8] | [9] | [10] | [17] | [12] | [13] | [14] | [15] | [16]

C=COCCCCO
inactive: [1] | [2] | [3] | [4] | [5] | [6] | [7] | [8] | [9] | [10] | [11] | [17] | [12] | [14] | [15] | [16] | [20] | [19]

CCOC(=O)CC
inactive: [1] | [2] | [3] | [4] | [5] | [6] | [7] | [9] | [10] | [11] | [17] | [12] | [13] | [14] | [15] | [18] | [16]

CCOC(=O)CC(C(C)=O)C(C)=O
inactive: [1] | [2] | [3] | [4] | [5] | [6] | [7] | [9] | [10] | [11] | [12] | [13] | [14] | [15] | [18] | [16] | [20]

CC(C)CC(=O)N[C@H](C(=O)N[C@H](C(=O)N[C@@H](CC(C)C)[C@@H](O)CC(=O)N[C@@H](C)C(=O)N[C@@H](CC(C)C)[C@@H](O)CC(=O)O)C(C)C)C(C)C (Isovaleryl-VV[Sta]A[Sta]-OH)
inactive: [1] | [2] | [3] | [4] | [5] | [6] | [7] | [8] | [9] | [10] | [11] | [12] | [13] | [14] | [15] | [16]

O=Cc1ccc(C(=O)O)cc1
inactive: [1] | [2] | [3] | [4] | [5] | [6] | [7] | [9] | [10] | [11] | [17] | [12] | [14] | [15] | [18] | [16] | [20] | [19]

CC(=O)c1c(C)cc(C(C)(C)C)cc1C
inactive: [1] | [2] | [3] | [4] | [5] | [6] | [7] | [8] | [9] | [10] | [11] | [12] | [13] | [14] | [18] | [16]

CC(=O)Nc1ccc(S(=O)(=O)Nc2cc(C)on2)cc1
inactive: [1] | [2] | [3] | [4] | [5] | [6] | [7] | [9] | [10] | [11] | [17] | [12] | [13] | [14] | [15] | [18] | [16] | [20] | [19]

C=CCN1CCc2nc(N)sc2CC1
inactive: [1] | [2] | [3] | [4] | [5] | [6] | [7] | [8] | [9] | [10] | [12] | [13] | [14] | [15] | [18] | [16] | [19]

CCCCOCCCC
inactive: [1] | [2] | [3] | [4] | [5] | [7] | [9] | [10] | [11] | [17] | [12] | [13] | [14] | [15] | [18] | [16] | [20] | [19]

CCC(C)(C)C
inactive: [1] | [2] | [3] | [4] | [5] | [7] | [9] | [10] | [11] | [17] | [12] | [13] | [14] | [15] | [18] | [16] | [20]

CCCCCCC(O)CO (centres undefined)
inactive: [1] | [2] | [3] | [4] | [5] | [7] | [8] | [9] | [10] | [11] | [12] | [14] | [15] | [18] | [16] | [19]
